This is a sample that favours compounds with a hit; in the whole collection about 1.8% have one here.
Fam108B inh – mouse Fam108B serine hydrolase inhibitors, primary screen, counter-screen for RBBP9 inhibitor project, biochemical, fluorescence polarization | inhibition, % at 9.51 µM | actives 0.33% (n = 300,000) | recombinant Fam108B, FP-Rh probe fluorescence polarization;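 active means inhibition above the screen mean inhibition plus 3 SD, computed separately per campaign, cut at about 18% in these data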;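 further: inhibitors lower polarization as less probe binds the enzyme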
PME-1 primary – PME-1 inhibitors via competitive probe labeling, primary screen, biochemical, fluorescence polarization, FP-Rh probe, HTS | AID 2130, 2009 | recombinant PME-1 | actives 0.53% (n = 320,000) | inhibition, % at 5.9 µM | Protein phosphatase methylesterase 1 (Homo sapiens), Q9Y570;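 active means inhibition above the campaign mean of all compounds plus 3 SD, cut at about 26% in these data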;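 further: competitive labeling of PME-1 active site by serine hydrolase directed probe; 0% = PME-1 with DMSO and 100% = wells lacking PME-1 enzyme; inhibitors block probe labeling so polarization falls and inhibition rises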
LYPLA1 counter – LYPLA1 inhibitors, primary screen, counter-screen for PME1 inhibitor project, biochemical, fluorescence polarization, FP-Rh probe ABPP; inhibition, % at 5.9 µM; recombinant LYPLA1; actives 0.16% (n = 320,000); Acyl-protein thioesterase 1 (Homo sapiens), O75608;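 active means inhibition above the mean of all tested compounds plus 3 SD, set per campaign, cut at about 14% in these data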;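 further: inhibitors block serine hydrolase probe labeling of LYPLA1 so polarization falls; 0% = enzyme with DMSO and 100% = wells lacking LYPLA1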
Target sequence (O75608 whole entry, looked up): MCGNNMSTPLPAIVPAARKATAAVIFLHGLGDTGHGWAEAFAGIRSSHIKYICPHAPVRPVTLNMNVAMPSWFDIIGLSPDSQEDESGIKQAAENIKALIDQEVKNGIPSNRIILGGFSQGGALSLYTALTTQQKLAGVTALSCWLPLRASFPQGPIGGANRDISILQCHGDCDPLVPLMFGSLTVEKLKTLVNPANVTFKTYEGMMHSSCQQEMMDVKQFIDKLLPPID
LYPLA2 counter – LYPLA2 inhibitors, primary screen, counter-screen for PME1 inhibitor project, biochemical, fluorescence polarization, FP-Rh probe ABPP; inhibition, % at 5.9 µM; AID 2177, 2009; actives 0.38% (n = 320,000); recombinant LYPLA2;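 active means inhibition above the screen-wide mean plus 3 SD, limit set per campaign, cut at about 26% in these data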;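 further: 0% = LYPLA2 with DMSO and 100% = wells lacking LYPLA2 enzyme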
Target sequence (O95372 whole entry, looked up): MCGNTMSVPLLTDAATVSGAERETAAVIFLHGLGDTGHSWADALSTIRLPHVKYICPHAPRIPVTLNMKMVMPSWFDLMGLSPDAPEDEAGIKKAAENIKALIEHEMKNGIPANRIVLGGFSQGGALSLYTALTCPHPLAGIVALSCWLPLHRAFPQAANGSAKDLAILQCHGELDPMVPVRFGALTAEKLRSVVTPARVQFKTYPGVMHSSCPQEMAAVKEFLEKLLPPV
GSTO1 inh – inhibitors of recombinant GSTO1, primary screen, counter-screen for RBBP9 inhibitor project, biochemical, fluorescence polarization. Glutathione S-transferase omega-1 (Homo sapiens), P78417. activity-based probe fluorescence polarization. inhibition, % at 5.96 µM. actives 1.1% (n = 300,000). AID 1974, 2009;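 active means inhibition above the campaign mean inhibition plus 3 SD, cut at about 35% in these data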;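 further: 0% = GSTO1-1 with DMSO and 100% = wells lacking GSTO1-1 enzyme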
PAD4 FP inh – human PAD4 inhibitors, primary screen, biochemical, fluorescence polarization, 1536-well format; inhibition, % at 6.36 µM; Protein-arginine deiminase type-4 (Homo sapiens), Q9UM07; actives 0.41% (n = 330,000); recombinant PAD4, RCA probe fluorescence polarization; AID 485272, 2010;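 active means percent inhibition above a cutoff equal to the mean of all tested compounds plus 3 SD, cut at about 15% in these data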;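 further: 0% = PAD4 with RCA probe and DMSO and 100% = probe without PAD4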
LYPLA2 confirm – LYPLA2 inhibitors, retest, confirmation, counter-screen for PME1 inhibitor project, biochemical, fluorescence polarization, FP-Rh probe ABPP; shares compounds with LYPLA2 counter; actives 72% (n = 1,100); inhibition, % at 5.9 µM; AID 2232, 2010; recombinant LYPLA2;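 active means mean inhibition across replicates above the hit cutoff set in the primary screen, cut at about 26% in these data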;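 further: blocked labeling of the enzyme by serine hydrolase FP-Rh probe lowers polarization; 0% = enzyme with DMSO and 100% = wells lacking LYPLA2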
LYPLA2 ABPP – LYPLA2 inhibitors in proteome, late-stage follow-up, gel-based competitive ABPP, fluorescence, assay provider | shares compounds with LYPLA2 counter | rhLYPLA2 in mouse brain proteome, gel ABPP FP-Rh | AID 652029, 2013 | actives 30% (n = 150) | inhibition, % at 20 µM;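 active means inhibition of LYPLA2 enzyme probe labeling above about 50%, limit read from the data; inactive means inhibition below that limit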;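 further: loss of FP-Rh probe labeling of the LYPLA2 gel band measured as band density; 0% = DMSO only control band and 100% = blank gel background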
Starred values were filed as active, the others as inactive; . = not tested or not shown.

SMILES	Fam108B inh	PME-1 primary	LYPLA1 counter	LYPLA2 counter	GSTO1 inh	PAD4 FP inh	LYPLA2 confirm	others
CC1CCCC(NC(=O)Cn2c(Cl)nc3c2c(=O)n(C)c(=O)n3C)C1C (centres undefined)	.	.	.	.	.	-2	.
O=C(NCC1CCCO1)c1cccc(S(=O)(=O)Nc2ccc(F)cc2)c1 (centres undefined)	.	-1	-2	5	.	-1	.
Cc1ncoc1C(=O)N1CCCC(N2CCN(c3cccc(C(F)(F)F)c3)CC2)C1 (centres undefined)	-2	2	4	63*	2	3	69*	LYPLA2 ABPP=46
Cc1c(Br)c([N+](=O)[O-])nn1CC(=O)N1CCN(C23CC4CC(CC(C4)C2)C3)CC1	0	2	6	27*	4	1	-1
O=C(O)C1Cc2ccccc2CN1C(=O)COc1ccc(Br)cc1 (centres undefined)	3	-7	-3	-3	-1	-4	.
CC(=O)Nc1ccc(NC(=O)CSc2nnc(-c3ccco3)o2)cc1	1	1	-1	1	-5	2	.
CCCCCCCCCCCCN1[C@@H](CC(=O)O)c2cc(C(F)(F)F)ccc2S1(=O)=O	-3	0	11	61*	4	8	60*	LYPLA2 ABPP=16
CC(=O)N1CCc2cc(S(=O)(=O)CCC(=O)N3CCN(c4cc(C)ccc4C)CC3)ccc21	-1	-1	4	-4	-15	-3	.
Cc1cccc(NC(=O)C2CCN(C(=O)c3ccccc3C)CC2)n1	.	4	3	5	.	3	.
CC1(C)Cc2c(sc3nnn(CC(=O)Nc4ccccc4)c(=O)c23)CO1	-1	0	-1	28*	2	4	36*
COc1cccc(NC(=O)CN2C(=O)COc3ccc(S(=O)(=O)N4CCOCC4)cc32)c1	1	-6	-1	38*	1	-5	35*
CC(C)[C@H](NC(=O)OC(C)(C)C)c1nnc(SCC(=O)Nc2ccc(Br)cc2)o1	-3	-3	0	48*	-3	-2	54*
COc1ccc(C(=O)Nc2ccc(N3CCN(C(=O)c4cccs4)CC3)cc2)cc1Br	1	3	4	29*	-10	-11	27*
Cc1ccc(Oc2coc3cc(OC(=O)c4cccs4)ccc3c2=O)cc1	-5	-6	2	48*	-5	1	44*
O=C(c1ccc(S(=O)(=O)N2CCCC2)cc1)N1CCC(CN2C(=O)c3cccc4cccc(c34)C2=O)CC1	-4	-4	5	27*	-16	-2	16
C=CCN1c2ccccc2[C@]23C[C@@H](C(=O)OC)N(C(=O)c4cc(C)oc4C)C2=NC(C(=O)OC)=C(C(=O)OC)[C@H]13	0	15	1	8	6	1	.
Cc1cc(=O)oc2cc(Oc3ccc(C(N)=O)cc3[N+](=O)[O-])ccc12	6	5	4	33*	1	-2	26*
N#Cc1cc(C#N)c(SCC(=O)N2CC(=O)Nc3ccccc32)nc1N	.	16	-5	-5	.	-3	.
COc1ccc(CCNc2oc(-c3ccc(OC)c(OC)c3)nc2P(=O)(OC)OC)cc1OC	3	4	1	28*	4	4	-5
C=CCn1c(SCCC)nc(O)cc1=O	5	1	0	9	10	1	.
Cc1nccn1CC(=O)c1ccc(O)c(O)c1	.	0	2	1	.	0	.
COc1ccc(Nc2ncnc3c2cnn3-c2ccccc2)cc1OC	3	5	3	1	3	-1	.

Screens (PubChem BioAssay)
